Assay results reported in PubChem BioAssay (EPA / NIEHS).
Inconclusive results are not listed. Calls of active or inactive are those of the source. How the source made its calls: active means hit-call score of the fitted dose curve at least 0.9, where 1 is the maximum; inconclusive means response in the unintended direction; inactive means score below 0.9.

Columns and labels:
[1] = target: human Peroxisome Proliferator-activated Receptor alpha (PPARa), PPARA (gene 5465) (UniProt Q07869); experiment: ATG_PPARa_TRANS: Attagene TRANS-FACTORIAL HepG2 Assay for human Peroxisome Proliferator-activated Receptor alpha (PPARa) (AID 2283001);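 on AC50: potency for gain of reporter signal over DMSO so agonist or activator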
Chain of human Peroxisome Proliferator-activated Receptor alpha (PPARa), PPARA (gene 5465) (Q07869 whole entry, looked up, the tested form may be a part): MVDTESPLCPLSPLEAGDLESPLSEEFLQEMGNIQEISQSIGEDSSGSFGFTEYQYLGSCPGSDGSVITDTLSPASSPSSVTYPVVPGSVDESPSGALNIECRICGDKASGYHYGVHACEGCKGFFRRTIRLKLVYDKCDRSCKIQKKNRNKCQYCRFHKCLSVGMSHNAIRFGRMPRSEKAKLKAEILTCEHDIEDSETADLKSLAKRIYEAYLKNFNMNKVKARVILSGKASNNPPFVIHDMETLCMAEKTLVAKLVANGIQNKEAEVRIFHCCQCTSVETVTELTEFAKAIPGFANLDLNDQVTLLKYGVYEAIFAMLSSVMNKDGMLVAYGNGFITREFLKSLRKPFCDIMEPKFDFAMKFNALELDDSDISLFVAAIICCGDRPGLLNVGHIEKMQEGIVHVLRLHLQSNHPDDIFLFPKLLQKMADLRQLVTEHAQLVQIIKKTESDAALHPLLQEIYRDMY
How it was run: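 Transient HepG2 transfection, GAL4-UAS reporters, NR-Gal4 chimeras; 24 h compound exposure. Readout: reporter transcripts by RT-PCR, 6-FAM primer extension, HpaI digest, capillary electrophoresis. Positive direction vs DMSO baseline.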

[2] = target: Peroxisome proliferator-activated receptor gamma (Homo sapiens) (UniProt P37231); experiment: ATG_PPARg_TRANS: Attagene TRANS-FACTORIAL HepG2 Assay for human Peroxisome Proliferator-activated Receptor-gamma (PPARg) (AID 2283007)
Chain of Peroxisome proliferator-activated receptor gamma (Homo sapiens) (P37231 whole entry, looked up, the tested form may be a part): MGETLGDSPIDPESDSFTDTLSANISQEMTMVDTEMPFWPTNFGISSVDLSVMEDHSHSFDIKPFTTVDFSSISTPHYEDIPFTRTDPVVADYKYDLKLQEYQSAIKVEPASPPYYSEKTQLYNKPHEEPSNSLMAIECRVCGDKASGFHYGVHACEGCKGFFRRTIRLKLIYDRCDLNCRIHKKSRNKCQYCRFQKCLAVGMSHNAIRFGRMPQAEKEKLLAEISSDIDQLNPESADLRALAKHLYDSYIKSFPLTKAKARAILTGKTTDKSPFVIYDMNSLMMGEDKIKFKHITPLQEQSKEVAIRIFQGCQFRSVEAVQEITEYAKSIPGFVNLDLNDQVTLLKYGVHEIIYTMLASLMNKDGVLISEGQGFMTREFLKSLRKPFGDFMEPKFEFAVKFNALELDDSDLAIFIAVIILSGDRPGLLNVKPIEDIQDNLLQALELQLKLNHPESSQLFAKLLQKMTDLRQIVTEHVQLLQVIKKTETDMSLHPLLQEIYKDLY
How it was run: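 Endpoint reflects upward reporter mRNA change versus DMSO controls. Setup: transiently transfected HepG2, GAL4-UAS reporters driven by chimeric NR-Gal4, 24 h incubation, RT-PCR with capillary electrophoresis read-out.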

[3] = target: Nuclear receptor subfamily 1 group I member 2 (Homo sapiens) (UniProt O75469); experiment: ATG_PXR_TRANS: Attagene TRANS-FACTORIAL HepG2 Assay for human Pregnane X Receptor (PXR) (AID 2283008)
Chain of Nuclear receptor subfamily 1 group I member 2 (Homo sapiens) (O75469 whole entry, looked up, the tested form may be a part): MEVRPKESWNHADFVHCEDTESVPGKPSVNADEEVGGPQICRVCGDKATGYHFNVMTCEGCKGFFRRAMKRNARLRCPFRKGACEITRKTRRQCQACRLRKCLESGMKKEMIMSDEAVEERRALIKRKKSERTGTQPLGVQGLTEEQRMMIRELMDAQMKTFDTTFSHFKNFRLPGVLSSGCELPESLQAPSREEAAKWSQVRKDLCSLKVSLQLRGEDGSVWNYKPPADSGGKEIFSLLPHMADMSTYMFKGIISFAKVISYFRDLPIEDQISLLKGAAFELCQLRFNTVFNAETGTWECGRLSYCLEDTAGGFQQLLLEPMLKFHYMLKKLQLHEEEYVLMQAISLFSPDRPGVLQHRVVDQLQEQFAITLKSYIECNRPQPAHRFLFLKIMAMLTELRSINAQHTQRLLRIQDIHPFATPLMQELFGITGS
How it was run: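 HepG2 transfected (FuGene 6) with GAL4-UAS reporter units + PXR-Gal4 chimera; dosed 24 h. Total RNA → oligo(dT) RT → PCR → 6-FAM primer extension → HpaI cut → CE. Gain-of-signal vs DMSO.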

[4] = target: human Retinoid X Receptor beta (RXRb), RXRB (gene 6257) (UniProt P28702); experiment: ATG_RXRb_TRANS: Attagene TRANS-FACTORIAL HepG2 Assay for human Retinoid X Receptor beta (RXRb) (AID 2283013)
Chain of human Retinoid X Receptor beta (RXRb), RXRB (gene 6257) (P28702 whole entry, looked up, the tested form may be a part): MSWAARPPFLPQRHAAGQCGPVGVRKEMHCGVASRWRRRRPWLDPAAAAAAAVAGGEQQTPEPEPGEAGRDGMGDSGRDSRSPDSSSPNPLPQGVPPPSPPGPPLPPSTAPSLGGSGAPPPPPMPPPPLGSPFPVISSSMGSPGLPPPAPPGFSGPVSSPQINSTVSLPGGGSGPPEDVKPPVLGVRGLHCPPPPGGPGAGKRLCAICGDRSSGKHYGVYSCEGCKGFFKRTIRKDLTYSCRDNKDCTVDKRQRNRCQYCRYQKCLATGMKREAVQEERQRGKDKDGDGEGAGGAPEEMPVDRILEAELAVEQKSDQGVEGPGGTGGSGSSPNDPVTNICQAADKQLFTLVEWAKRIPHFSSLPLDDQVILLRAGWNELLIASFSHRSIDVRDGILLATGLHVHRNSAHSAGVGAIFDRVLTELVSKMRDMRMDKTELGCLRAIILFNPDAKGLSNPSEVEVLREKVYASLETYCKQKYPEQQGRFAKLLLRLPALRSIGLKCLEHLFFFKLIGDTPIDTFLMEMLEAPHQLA
How it was run: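 After a 24 h incubation with test chemical, transfected HepG2 cells carrying NR-Gal4 fusions and GAL4-UAS reporter transcription units yield RNA whose reporter cDNA is FAM-labelled, HpaI-cut and sized by capillary electrophoresis; increases over DMSO are scored.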

[5] = target: human RAR-related Orphan Receptor beta (RORb), RORB (gene 6096) (UniProt Q92753); experiment: ATG_RORb_TRANS: Attagene TRANS-FACTORIAL HepG2 Assay for human RAR-related Orphan Receptor beta (RORb) (AID 2283010)
Chain of human RAR-related Orphan Receptor beta (RORb), RORB (gene 6096) (Q92753 whole entry, looked up, the tested form may be a part): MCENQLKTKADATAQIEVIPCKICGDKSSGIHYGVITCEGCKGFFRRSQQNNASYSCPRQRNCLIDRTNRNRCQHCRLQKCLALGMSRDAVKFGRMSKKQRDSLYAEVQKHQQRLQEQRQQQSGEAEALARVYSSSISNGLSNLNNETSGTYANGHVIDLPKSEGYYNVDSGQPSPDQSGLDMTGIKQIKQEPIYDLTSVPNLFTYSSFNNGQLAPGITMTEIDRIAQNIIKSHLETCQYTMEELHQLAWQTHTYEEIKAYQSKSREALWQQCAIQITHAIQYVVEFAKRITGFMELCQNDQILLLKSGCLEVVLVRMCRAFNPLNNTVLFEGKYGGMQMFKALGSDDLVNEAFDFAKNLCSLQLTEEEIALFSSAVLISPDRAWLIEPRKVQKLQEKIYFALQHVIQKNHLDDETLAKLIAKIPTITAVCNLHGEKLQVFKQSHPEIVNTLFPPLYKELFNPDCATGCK
How it was run: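 Multiplexed transcription-factor reporter assay: HepG2 cells transiently carrying NR-Gal4/GAL4-UAS constructs, 24 h treatment, mRNA quantified by RT-PCR plus capillary electrophoresis fluorescence; activity scored as induction over DMSO.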

[6] = target: human RAR-related Orphan Receptor gamma (RORg), RORC (gene 6097) (UniProt P51449); experiment: ATG_RORg_TRANS: Attagene TRANS-FACTORIAL HepG2 Assay for human RAR-related Orphan Receptor gamma (RORg) (AID 2283011)
Chain of human RAR-related Orphan Receptor gamma (RORg), RORC (gene 6097) (P51449 whole entry, looked up, the tested form may be a part): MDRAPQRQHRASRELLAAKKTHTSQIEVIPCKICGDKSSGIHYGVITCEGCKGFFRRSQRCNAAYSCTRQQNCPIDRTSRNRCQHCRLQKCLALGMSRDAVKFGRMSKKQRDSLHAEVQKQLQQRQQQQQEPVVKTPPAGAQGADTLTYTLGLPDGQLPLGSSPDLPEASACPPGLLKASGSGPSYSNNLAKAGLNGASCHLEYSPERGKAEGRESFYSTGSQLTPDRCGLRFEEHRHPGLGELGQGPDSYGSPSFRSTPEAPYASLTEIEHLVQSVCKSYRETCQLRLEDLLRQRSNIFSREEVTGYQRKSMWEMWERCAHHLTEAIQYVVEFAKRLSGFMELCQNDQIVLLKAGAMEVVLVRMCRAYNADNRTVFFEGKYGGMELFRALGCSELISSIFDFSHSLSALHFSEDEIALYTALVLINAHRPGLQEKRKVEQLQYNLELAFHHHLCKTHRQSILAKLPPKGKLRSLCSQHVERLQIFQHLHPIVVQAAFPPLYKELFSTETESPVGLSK
How it was run: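 Chimeric RORg-Gal4 transactivation in transfected HepG2; 24 h exposure; RT-PCR/capillary electrophoresis readout of reporter mRNA, DMSO baseline.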

[7] = target: Retinoic acid receptor RXR-alpha (Homo sapiens) (UniProt P19793); experiment: ATG_RXRa_TRANS: Attagene TRANS-FACTORIAL HepG2 Assay for human Retinoid X Receptor alpha (RXRa) (AID 2283012)
Chain of Retinoic acid receptor RXR-alpha (Homo sapiens) (P19793 whole entry, looked up, the tested form may be a part): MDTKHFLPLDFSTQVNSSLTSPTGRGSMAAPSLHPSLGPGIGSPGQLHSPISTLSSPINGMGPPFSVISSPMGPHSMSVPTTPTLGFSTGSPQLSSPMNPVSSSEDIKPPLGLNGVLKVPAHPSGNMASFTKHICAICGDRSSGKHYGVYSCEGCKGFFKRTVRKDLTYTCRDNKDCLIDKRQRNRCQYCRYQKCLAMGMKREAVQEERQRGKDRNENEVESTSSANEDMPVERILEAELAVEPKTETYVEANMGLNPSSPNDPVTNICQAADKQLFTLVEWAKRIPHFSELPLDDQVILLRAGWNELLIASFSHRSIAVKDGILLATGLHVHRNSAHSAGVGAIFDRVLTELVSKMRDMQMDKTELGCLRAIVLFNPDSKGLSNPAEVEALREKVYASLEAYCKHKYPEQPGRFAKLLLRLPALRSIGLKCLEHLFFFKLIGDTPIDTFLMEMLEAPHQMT
How it was run: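 Chimeric NR-GAL4 trans-activation in HepG2, 24 h treatment; reporter transcripts quantified by fluorescence on capillary electrophoresis, analysed for upward change from DMSO.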

[8] = target: human Retinoic Acid Receptor beta (RARb), RARB (gene 5915) (UniProt P10826); experiment: ATG_RARb_TRANS: Attagene TRANS-FACTORIAL HepG2 Assay for human Retinoic Acid Receptor beta (AID 2283004)
Chain of human Retinoic Acid Receptor beta (RARb), RARB (gene 5915) (P10826 whole entry, looked up, the tested form may be a part): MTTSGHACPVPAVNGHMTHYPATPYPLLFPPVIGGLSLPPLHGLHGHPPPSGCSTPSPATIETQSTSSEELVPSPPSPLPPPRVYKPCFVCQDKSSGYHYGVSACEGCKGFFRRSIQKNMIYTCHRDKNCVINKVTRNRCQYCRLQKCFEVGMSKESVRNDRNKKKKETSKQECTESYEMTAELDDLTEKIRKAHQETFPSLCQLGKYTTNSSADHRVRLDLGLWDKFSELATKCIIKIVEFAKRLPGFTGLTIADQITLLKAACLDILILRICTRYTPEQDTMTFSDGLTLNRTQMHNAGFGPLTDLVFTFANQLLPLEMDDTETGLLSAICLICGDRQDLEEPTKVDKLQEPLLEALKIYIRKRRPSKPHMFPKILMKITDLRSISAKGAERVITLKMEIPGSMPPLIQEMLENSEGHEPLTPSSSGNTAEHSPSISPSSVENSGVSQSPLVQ
How it was run: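 Fluorescent capillary-electrophoresis detection of GAL4-UAS reporter mRNA defines the endpoint, with induction over DMSO-treated wells scored as activity. Transiently transfected human hepatoma HepG2 cells expressing exogenous NR–Gal4 proteins are exposed to test chemicals for 24 h.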

[9] = target: Retinoic acid receptor alpha (Homo sapiens) (UniProt P10276); experiment: ATG_RARa_TRANS: Attagene TRANS-FACTORIAL HepG2 Assay for human Retinoic Acid Receptor alpha (RARa) (AID 2283005)
How it was run: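 HepG2 transiently transfected with multiplex GAL4-UAS reporter units including a human RARa–GAL4 chimera; 24 h compound exposure. Reporter mRNA quantified by RT-PCR, 6-FAM labeling and capillary electrophoresis; gain of signal versus DMSO.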

[10] = target: human Thyroid Receptor alpha (THRa1), THRA (gene 7067) (UniProt P10827); experiment: ATG_THRa1_TRANS: Attagene TRANS-FACTORIAL HepG2 Assay for human Thyroid Receptor alpha (THRa1) (AID 2283014)
Chain of human Thyroid Receptor alpha (THRa1), THRA (gene 7067) (P10827 whole entry, looked up, the tested form may be a part): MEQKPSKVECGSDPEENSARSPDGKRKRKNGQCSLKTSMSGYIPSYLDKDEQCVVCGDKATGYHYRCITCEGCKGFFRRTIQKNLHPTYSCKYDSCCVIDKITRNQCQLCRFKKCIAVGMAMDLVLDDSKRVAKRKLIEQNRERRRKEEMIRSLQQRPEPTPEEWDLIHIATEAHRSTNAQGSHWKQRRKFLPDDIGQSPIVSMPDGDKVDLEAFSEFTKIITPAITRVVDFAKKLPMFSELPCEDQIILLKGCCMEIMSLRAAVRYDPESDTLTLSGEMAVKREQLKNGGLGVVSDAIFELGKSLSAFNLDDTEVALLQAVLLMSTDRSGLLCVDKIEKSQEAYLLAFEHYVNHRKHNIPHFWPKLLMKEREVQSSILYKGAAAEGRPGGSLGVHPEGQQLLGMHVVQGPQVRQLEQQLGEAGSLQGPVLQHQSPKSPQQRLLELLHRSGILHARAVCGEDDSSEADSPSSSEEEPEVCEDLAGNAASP
How it was run: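 Measured here is mRNA from a GAL4-UAS reporter in transfected HepG2 cells carrying a Gal4-fused receptor, 24 h post-dose. DMSO served as negative control and baseline.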

[11] = target: human Retinoic Acid Receptor gamma (RARg), RARG (gene 5916) (UniProt P13631); experiment: ATG_RARg_TRANS: Attagene TRANS-FACTORIAL HepG2 Assay for human Retinoic Acid Receptor gamma (RARg) (AID 2283009)
Chain of human Retinoic Acid Receptor gamma (RARg), RARG (gene 5916) (P13631 whole entry, looked up, the tested form may be a part): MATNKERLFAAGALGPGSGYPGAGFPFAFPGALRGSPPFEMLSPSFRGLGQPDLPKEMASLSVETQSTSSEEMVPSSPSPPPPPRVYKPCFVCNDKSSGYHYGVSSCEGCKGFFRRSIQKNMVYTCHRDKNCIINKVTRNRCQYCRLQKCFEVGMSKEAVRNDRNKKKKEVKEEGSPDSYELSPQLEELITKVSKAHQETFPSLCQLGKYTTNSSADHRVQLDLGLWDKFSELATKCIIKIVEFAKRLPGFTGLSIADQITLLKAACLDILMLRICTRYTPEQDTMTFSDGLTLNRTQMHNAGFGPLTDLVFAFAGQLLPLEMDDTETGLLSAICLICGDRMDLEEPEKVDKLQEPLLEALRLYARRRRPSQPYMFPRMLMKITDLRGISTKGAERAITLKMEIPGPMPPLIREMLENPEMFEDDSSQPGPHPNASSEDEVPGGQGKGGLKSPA
How it was run: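 Gain-of-signal relative to DMSO is reported from fluorescent capillary electrophoresis of RT-PCR reporter products. These came from HepG2 cells expressing transfected RARg-GAL4 chimeras with UAS reporters, harvested 24 h after dosing.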

Measured: AC50

CC(C)(C#N)c1cc(Cn2cncn2)cc(C(C)(C)C#N)c1
inactive: [1] | [2] | [3] | [4]

CCCC(C)C=O (stereo not drawn)
inactive: [1] | [2] | [3] | [5] | [6] | [7] | [4]

CCCCCCCCCCCCOCCO
active: [4] 33.4 µM
inactive: [1] | [8] | [9] | [7]

c1ccc(CCCc2ccccn2)cc1
inactive: [1] | [10]
active: [2] 50.7 µM | [3] 18.6 µM

CC(C)=CCCC(C)CC=O (stereo not drawn)
inactive: [1] | [2] | [3] | [4] | [10]

CC(C)C[C@H]1C(=O)N2CCC[C@H]2[C@]2(O)O[C@](NC(=O)[C@@H]3C=C4c5cccc6[nH]c(Br)c(c56)C[C@H]4N(C)C3)(C(C)C)C(=O)N12
inactive: [1] | [8] | [2] | [11] | [6]
active: [3] 0.505 µM

CCCCCCCCCCCCCC(=O)O
active: [1] 27.9 µM | [4] 69.7 µM
inactive: [2] | [3] | [7] | [10]

C=CC(=O)NCOCC(C)C
inactive: [1] | [2] | [3]

O=C(O)Cc1cccc2ccccc12
inactive: [1] | [3] | [5] | [6] | [4]
active: [2] 69 µM

CCCC(=O)OCCC(C)CCC=C(C)C (stereo not drawn)
active: [2] 31 µM
inactive: [1] | [3] | [5] | [6] | [7] | [10]

CCCC(=O)c1cc(O)c(O)cc1O
inactive: [1] | [2] | [3] | [6]

COCCCOc1ccnc(CS(=O)c2nc3ccccc3[nH]2)c1C (stereo not drawn)
inactive: [1] | [9] | [11] | [7] | [4]
active: [2] 31.3 µM | [3] 4.77 µM | [10] 100 µM

CC(C)CCCCCCCOC(=O)c1ccc(C(=O)OCCCCCCCC(C)C)c(C(=O)OCCCCCCCC(C)C)c1
inactive: [1] | [2] | [5] | [6]

CC(=O)Nc1ccc(CC(=O)O)cc1
inactive: [1] | [2] | [5]

CC(C)=CCC[C@H](C)CC=O
inactive: [1] | [2] | [3] | [4] | [10]

CCCCc1ccc(N)cc1
inactive: [2] | [3] | [5]
active: [1] 38.7 µM

C/C=C(\C)C(=O)OCc1ccccc1
inactive: [1] | [2] | [3] | [6] | [4] | [10]

CC(C)=CCCC(C)=CCCC(C)=CCO
inactive: [1] | [8]
active: [2] 39.9 µM | [3] 10.2 µM | [7] 100 µM | [4] 28.1 µM

CCC(C)CCCC(C)(C)O (stereo not drawn)
inactive: [1] | [8] | [2] | [3] | [11] | [5] | [6] | [4] | [10]

NCCCCCCN
inactive: [1] | [8] | [11] | [6] | [7]

O=C1O[C@@H]2[C@@H](O)[C@H](O)O[C@@H]2[C@H]1O
inactive: [1] | [2] | [3] | [4]

CCCCCC=CCC(=O)OC
inactive: [1] | [3] | [7]
active: [2] 75.4 µM

CCCc1ccccc1O
inactive: [1] | [2] | [3] | [7] | [10]
active: [4] 65.7 µM

C=C(C)C(=O)OCCOC(=O)CC(C)=O
inactive: [1] | [2] | [3] | [4]

O=S(=O)(O)NC1CCCCC1
inactive: [1] | [8] | [2] | [10]

Cc1ccc(C(C)C)cc1O
active: [4] 100 µM
inactive: [1] | [2] | [3] | [5] | [6] | [10]

CC(CN1c2ccccc2Sc2ccccc21)N(C)C (stereo not drawn)
active: [2] 47.8 µM | [3] 6.83 µM
inactive: [1] | [11] | [7] | [10]

NC(N)=NC(=O)c1nc(Cl)c(N)nc1N
inactive: [1] | [2] | [3] | [5] | [7] | [10]

COc1nc(C)nc(N)n1
inactive: [1] | [2] | [3] | [5] | [7] | [4] | [10]

COc1ccc(OC)c(OC)c1
inactive: [1] | [2] | [3] | [6] | [10]

CSc1nnc(C(C)(C)C)c(=O)[nH]1
inactive: [1] | [2] | [3] | [6]

O=C(O)CCSCCC(=O)O
inactive: [1] | [3] | [6] | [7] | [4]
